Bioassay records as filed in PubChem BioAssay.
BAZ2B inh: qHTS Assay for Inhibitors of BAZ2B. Potency, µM (doses to about 114 µM), for inactives: at the highest dose activity change, negative = inhibition, hits mostly inhibitors. actives 4.4% (n = 360,000). AID 504333, 2011. Bromodomain adjacent to zinc finger domain protein 2B (Homo sapiens), Q9UIF8. AlphaScreen BAZ2B-H3K14Ac peptide displacement; note: potency is the fitted concentration of half-maximal effect; % is set by controls: 0 for no effect and ±100 for the full control effect; nearly all actives have a fitted effect of over 60% in size
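Inhibition is scored as reduced AlphaScreen emission. The BAZ2B/b-H3(5-23)K14Ac complex (50 nM each) in PBS pH 7.4, 0.01% Tween-20 meets compound (up to 110 uM) for 30 min at RT before bead addition.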
G9a block: qHTS Assay for Inhibitors of Histone Lysine Methyltransferase G9a. Potency, µM (highest dose often 102 µM), for the others: at the highest dose activity, negative = inhibition, most hits filed as inhibitors. Histone-lysine N-methyltransferase EHMT2 (Homo sapiens), Q96KQ7. actives 8.8% (n = 350,000). G9a H3K9 monomethylation, AlphaScreen, 2 h; note: potency is the fitted concentration of half-maximal effect; % is set by controls: 0 for no effect and ±100 for the full control effect; nearly all actives have a fitted effect of over 75% in size
Target sequence (Q96KQ7 913-1193 limits assumed): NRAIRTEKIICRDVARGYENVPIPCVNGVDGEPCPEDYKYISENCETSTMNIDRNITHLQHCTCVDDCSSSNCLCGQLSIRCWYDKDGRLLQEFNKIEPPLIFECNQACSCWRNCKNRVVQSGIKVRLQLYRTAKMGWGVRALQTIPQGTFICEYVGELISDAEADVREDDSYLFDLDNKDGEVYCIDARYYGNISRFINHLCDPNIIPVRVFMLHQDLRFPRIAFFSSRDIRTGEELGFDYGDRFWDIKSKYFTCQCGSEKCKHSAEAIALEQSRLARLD
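AlphaScreen read-out: biotin-H3K9 peptide (500 nM) methylation by 20 nM enzyme with 20 uM SAM, 2 h at room temperature after 15 min compound preincubation; anti-monomethyl H3K9 antibody plus donor/acceptor beads, 10 min dark.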
PI5P4Ka inh: qHTS for Inhibitors of phosphatidylinositol 5-phosphate 4-kinase (PI5P4K) | Phosphatidylinositol 5-phosphate 4-kinase type-2 alpha (Homo sapiens), P48426 | PI5P4Kalpha enzyme, ADP-Glo luminescence, 60 min; stronger effect = lower value | max response, % | actives 1.2% (n = 330,000); active = max response of -50% or lower; inconclusive = between -30% and -50%; inactive = -30% or higher; note: value at the top dose of about 77 µM; % is set by controls: 0 for no effect and ±100 for the full control effect
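Luminescence from ADP-Glo served as readout of PI5P4Kalpha activity in a qHTS format. Reaction: enzyme, substrate, compound, ATP at 5 microM final, 60 min at RT.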
JMJD2A Tudor: qHTS Assay for Inhibitors of JMJD2A-Tudor Domain; Lysine-specific demethylase 4A (Homo sapiens), O75164; AlphaScreen JMJD2A-Tudor / H3K4me3 peptide binding; Potency, µM (top dose mostly 114 µM), inactives show at the top dose activity change, negative = inhibition, hits mostly inhibitors; actives 4.4% (n = 390,000); AID 504339, 2011; note: potency is the fitted concentration of half-maximal effect; % is set by controls: 0 for no effect and ±100 for the full control effect; nearly all actives have a fitted effect of over 50% in size
PLK1 PBD block: qHTS for Inhibitors of PLK1-PDB (polo-like kinase 1 - polo-box domain): Primary Screen. Potency, µM, for the others: max response, negative = inhibition, actives largely listed as inhibitors. actives 2.8% (n = 360,000). AID 720504, 2013. Serine/threonine-protein kinase PLK1 (Homo sapiens), P53350. Plk1 PBD binding of FITC phosphopeptide, fluorescence polarization; note: potency is the fitted concentration of half-maximal effect; series mostly up to about 57 µM; % is set by controls: 0 for no effect and ±100 for the full control effect; nearly all actives have a fitted effect of over 65% in size
HP1b chromo inh: HTS for Inhibitors of HP1-beta Chromodomain Interactions with Methylated Histone Tails | Chromobox protein homolog 1 (Homo sapiens), P83916 | AlphaScreen HP1-beta / biotin-H3K9me3 peptide binding | Potency, µM (doses to about 114 µM), for the others: at the top dose activity change, negative = inhibition, hits mostly inhibitors | actives 0.56% (n = 390,000) | AID 540317, 2011; note: potency is the fitted concentration of half-maximal effect; nearly all actives have a fitted effect of over 70% in size
Target sequence (P83916 whole entry, looked up): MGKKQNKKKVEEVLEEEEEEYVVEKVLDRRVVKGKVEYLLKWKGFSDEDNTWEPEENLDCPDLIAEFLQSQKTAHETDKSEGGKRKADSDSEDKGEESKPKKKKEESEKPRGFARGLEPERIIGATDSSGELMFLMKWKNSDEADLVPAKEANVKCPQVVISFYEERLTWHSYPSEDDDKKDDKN
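HP1-beta protein (50 nM final) preincubated 30 min at room temperature with biotinylated H3(1-18)K9me3 peptide (50 nM) in PBS pH 7.4, 0.01% Tween-20, then compound added for 30 min. AlphaScreen streptavidin donor/nickel chelate acceptor beads (10 ug/mL final), 30 min dark, luminescence read.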
Starred values were filed as active, the others as inactive; ? = inconclusive; nt = no result shown; [ ] = remark or other dose. Shown are actives, neighbours in structure and some others; about 12% of the full set was active somewhere. Unless noted, calls come from the whole dose curve; as a rule, active = well fitted curve in the direction sought with a large enough effect; inconclusive = small, poorly fitted or top-dose-only effect, or another doubt; inactive = no such curve, though single readings can be large; an effect the other way counts as inactive or inconclusive.

SMILES	BAZ2B inh	G9a block	PI5P4Ka inh	JMJD2A Tudor	PLK1 PBD block	HP1b chromo inh
CC(=O)Nc1nc(-c2cccc3ccccc23)cs1	-34%	11%[59 µM]	-27	?	3.8µM*	4%
O=S(=O)(c1cccc2nsnc12)N1CCN(c2ccccc2F)CC1	?	nt	-17	50µM*	24µM*	?
COC(=O)c1[nH]c(C)c(/C(O)=C2\C(=O)C(=O)N(CCN3CCOCC3)C2c2ccccc2OC)c1C (centres undefined)	-3%	50µM*	-4	50µM*	-5%	18%
CCOC(=O)c1c(N/N=C/c2cccnc2)n[nH]c1C	-1%	71µM*	-9	-4%	2%	39%
O=C(Nc1nccs1)C1CCCN1S(=O)(=O)c1ccc(Cl)cc1 (centres undefined)	nt	-46%[59 µM]	nt	-13%	-4%	22%
COc1ccc(OC)c(CN2CCSCC2)c1	?	11µM*	8	1.8µM*	2%	?
O=C(CSc1nnc(SCc2ccccc2)s1)NNC(=S)Nc1ccccc1	-22%	2.2µM*	-13	-23%	?	-38%
COC(=O)CN1C(=O)N(c2ccccc2)C(N(O)C(=O)Nc2ccccc2)C1(C)C (centres undefined)	-39%	40µM*	nt	?	-7%	18%
COc1ccc(/C=C/C(=O)Nc2ccc(-n3nncc3-c3ccccc3)cc2)cc1OC	2%	45µM*	-22	-18%	-19%	-14%
COc1ccc(CNc2ccnc(-c3ccc(N(C)C)cc3)n2)c(OC)c1	nt	-4%[0.501 µM]	nt	nt	nt	nt
O=C(NCCc1ccccc1)c1ccc(Nc2nc3ccccc3n3nnnc23)cc1	2%	-12%[59 µM]	nt	-6%	nt	32%
Oc1ccc(C(=S)N2CCCCC2)cc1	0%	45µM*	-16	-15%	19µM*	-21%
CCOc1ccc2[nH]c(=O)c(CN(Cc3ccco3)C(CC)c3nnnn3Cc3ccccc3)cc2c1 (centres undefined)	2%	35µM*	12	-35%	0%	12%
Nc1ccc2c(c1)C(=O)c1ccc(N)cc1-2	nt	nt	-18	?	?	?
Cc1c(C(=O)c2ccccc2)c2ccccn2c1CCC#N	-37%	?	6	-9%[11.4 µM]	-20%	54%
COc1ccccc1CNC(=O)c1ccc(-c2ccccc2)cc1	-5%	45µM*	0	-6%	-6%	33%
C=CC[C@@H](CC(=O)N[C@H](CO)Cc1ccccc1)C(=O)NCCOC(=O)[C@@H](CC=C)CC(=O)OC(C)(C)C	nt	nt	0	-11%	3%	21%
COC(=O)c1cc(Nc2nc3ccccc3nc2NS(=O)(=O)c2ccc(C)cc2)ccc1Cl	4%	7%[59 µM]	nt	-2%	nt	59%
CCOc1ccc(NC(=O)CCc2c(C)nc3c4c(C)cc(C)nc4nn3c2C)cc1	21%	27%[59 µM]	nt	-14%	nt	73%
Nc1ccc(Nc2ccccc2N)cc1	35µM*	?	nt	50µM*	?	?
Cc1cc(NCCCn2ccnc2)n2nc(C)c(-c3ccc(Cl)cc3)c2n1	32µM*	?	nt	?	-7%	-10%
CCc1ccc(C(=O)Nc2cccc(-c3nc4cc(C(C)C)ccc4o3)c2)cc1	-4%	5%[59 µM]	nt	3%	nt	45%
CC(C)CN(C(=O)COC(=O)CSc1ccc([N+](=O)[O-])cc1)C1CCS(=O)(=O)C1 (centres undefined)	-1%	-36%	-20	-21%	19µM*	-4%
COC(=O)c1cc2c(ccn2-c2ccc(F)cc2)n1C(C)C	?	-8%[0.0925 µM]	nt	?	2%	?
Cc1nc2[nH]onc2c2nccc(=O)c12	-1%	14µM*	?	-6%	-10%	29%
SMILES	BAZ2B inh	G9a block	PI5P4Ka inh	JMJD2A Tudor	PLK1 PBD block	HP1b chromo inh
CCN(CC)CCN1C(=O)C(=O)/C(=C(/O)c2ccc(S(=O)(=O)N3CCOCC3)cc2)C1c1ccc(Cl)cc1 (centres undefined)	-1%	-6%	-2	15%	-4%	24%
COc1ccc([N+](=O)[O-])cc1NC(=O)CC(c1ccccc1)c1ccccc1	6%	4%[59 µM]	2	-11%	-11%	25%
S=c1[nH]nc(-c2ccncc2)n1Cc1ccco1	-5%	1µM*	nt	7.9µM*	-3%	15%
CCOc1ccc(NC(=O)c2cc3sc(Cl)cc3n2CC)cc1	5%	-1%[59 µM]	nt	7%	nt	41%
Nc1nnc(SC2CC(=O)N(c3ccccc3)C2=O)s1 (centres undefined)	7%	8.9µM*	-8	45µM*	30µM*	?
Clc1ccc(C2=C3CCCCn4c(-c5ccccc5)c[n+](c43)C2)cc1	50µM*	14µM*	?	?	-14%	2%
Cc1ccc(C)c(NC(=O)CSc2nncn2C)c1	6%	31%	5	10%	-21%	15%
CCc1ccc(-n2c(CCC(=O)O)ccc2-c2ccc(F)cc2)cc1	?	10µM*	nt	?	nt	?
Cn1c(SCc2cccc(F)c2)nc2c([nH]c3ccccc32)c1=O	-2%	17%[59 µM]	nt	-8%	nt	8%[57 µM]
CC(=O)NCCNc1ccnc(-c2ccccc2C)n1	nt	11%[0.501 µM]	nt	nt	nt	nt
Cc1ccc(NC(=O)Cn2c(=O)n(Cc3nc(-c4ccccc4)no3)c(=O)c3ccccc32)c(C)c1	-6%	-8%[59 µM]	nt	-11%	nt	18%
CC(=O)/C(=N\Nc1ccccc1Cl)Sc1nnc(-c2ccccc2)n1-c1ccccc1	-33%	8.9µM*	-4	-29%	-1%	51%
CC(=O)Nc1ccc2c(c1)nc1n2CCN(C2CCCCC2)C1	?	10µM*	-14	-29%	-30%	-3%
CCOc1ccc(NCc2cc3c(C(C)(C)C)nn(-c4ccccc4)c3[nH]c2=O)cc1	22µM*	40µM*	nt	50µM*	-7%	?
COc1ccc(C2NC(=O)N(C)C3=C2C(=O)N(c2cccc(Cl)c2)C3)cc1 (centres undefined)	?	-5%[59 µM]	nt	-24%	nt	0%
CCNC(=S)N(Cc1cccs1)Cc1cc2cc(OCC)ccc2[nH]c1=O	4%	22%[59 µM]	-8	-20%	-8%	12%
Cc1ccc(/C=N/NC(=O)CNC(=O)c2ccc(S(=O)(=O)N3CCCC3)cc2)o1	-14%	45µM*	-2	-10%	-2%	37%
